Assay results published in PubChem BioAssay.
The source made the active and inactive calls.

How the values were obtained:
[1] = test system: PRMT1 (protein arginine N-methyltransferase 1); assay: PRMT1 binders on small-molecule microarrays, primary screen, biochemical, small-molecule microarray, 635 nm fluorescence (AID 1088); details: small-molecule microarray binding, higher = more signal;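 note: binding of Prmt1 protein to compounds spotted on small-molecule microarray slides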
[2] = yeast growth modulation, basal conditions, primary screen, YJM789 clinical isolate, OD600, 24 h (AID 1089);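 note: growth of clinical yeast isolate S. cerevisiae YJM 789 seeded 1000 cells per well; test concentration not given here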; details: S. cerevisiae YJM789 growth, higher = more signal, called active from +8 up or from −8 down
[3] = fission yeast growth modulation, primary screen, strain 972, OD600, 24 h, no modulator (AID 1090);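 note: basal condition with compound alone and no growth modifier present; test concentration not given here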; details: S. pombe 972 growth, higher = more signal, called active from +8 up or from −8 down
[4] = S. cerevisiae growth modulation with rapamycin, primary screen, strain BY4716, OD600, 96 h (AID 1091); details: higher = more signal, called active from +8 up or from −8 down; note: test concentration not given here
[5] = molecular target: Torsin-1A-interacting protein 2 (Homo sapiens) (UniProt Q8NFQ8); assay: LULL1 binders on small-molecule microarray, primary screen, cell lysate, human LULL1 lysate, 635/667 nm fluorescence (AID 1092); details: hLULL1 lysate binding, 635 nm fluorescence, higher = more signal;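 note: probe is lysate of COS7 cells overexpressing human LULL1; score merges per-feature 667 nm fluorescence with signal-to-noise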
[6] = E. coli growth modulation, two-sided OD650, primary screen, E. coli filamentation project, strain DRC41, 24 h (AID 1093); details: OD650, 24 h, higher = more signal, called active from +8 up or from −8 down;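 note: MC1000 strain lacking acrAB efflux and sulA so SOS filamentation is blocked; test concentration not given here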
[7] = small-molecule microarray binders of probe aLefty2, primary screen, biochemical, biotinylated probe, 635/667 nm fluorescence (AID 1094); details: higher = more signal;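 note: score merges spot fluorescence near 667 nm with spot signal-to-noise ratio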
[8] = test system: Noggin (protein binding on small-molecule microarray); assay: Noggin binders on small-molecule microarray, primary screen, biochemical, 635/667 nm fluorescence (AID 1095); details: 635 nm fluorescence, higher = more signal;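 note: score merges 667 nm feature fluorescence with signal to noise over triplicate slides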
[9] = molecular target: Neurogenic locus notch homolog protein 3 (Homo sapiens) (UniProt Q9UM47); assay: NOTCH3 binders on small-molecule microarray, primary screen, biochemical, 635/667 nm fluorescence (AID 1096); details: NOTCH3 binding, 635 nm fluorescence, higher = more signal
[10] = small-molecule microarray binders of probe aEGFR, primary screen, biochemical, biotinylated probe, 635/667 nm fluorescence (AID 1097); details: higher = more signal;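 note: probe is a biotinylated anti-EGFR antibody binding compounds printed on slides; score combines fluorescence near 667 nm and signal to noise of each spot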
[11] = test system: Plasmodium falciparum Sir2 (PF13_0152, Sir2A); assay: pfSir2 binders on small-molecule microarrays, primary screen, biochemical, small-molecule microarray, 635 nm fluorescence (AID 1098); details: small-molecule microarray binding, fluorescence 635 nm; higher = more signal;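 note: score merges spot fluorescence intensity with its signal-to-noise ratio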
[12] = small-molecule microarray binders of probe aDKK1, primary screen, biochemical, biotinylated probe, 635/667 nm fluorescence (AID 1099); details: higher = more signal;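 note: score merges 667nm spot fluorescence with signal to noise across triplicate slides; reference of the scale not given here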
[13] = small-molecule microarray binders of probe aCHRDL2, primary screen, biochemical, biotinylated probe, 635/667 nm fluorescence (AID 1100); details: higher = more signal
[14] = splicing luciferase reporter signal modulators, primary screen, spliceosome inhibition project, cell-based, HEK293, splice +/- reporter (AID 1101); details: luminescence, 24 h, higher = more signal, called active from +8 up or from −8 down;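 note: HEK293 cells carrying a splicing-competent luciferase reporter gene; test concentration not given here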
[15] = molecular target: Fibroblast growth factor 10 (Homo sapiens) (UniProt O15520); assay: FGF10 binders on small-molecule microarrays, primary screen, biochemical, small-molecule microarray, 635 nm fluorescence (AID 1102); details: FGF10 binding, fluorescence 635 nm, higher = more signal
[16] = test system: glycogen synthase kinase-3 (GSK3A per assay name; protocol says GSK3B); assay: GSK3 binders on small-molecule microarrays, primary screen, biochemical, small-molecule microarray, 635 nm fluorescence, GSK3A (AID 1103); details: small-molecule microarray binding, fluorescence 635 nm; higher = more signal; note: the record names both GSK3A and GSK3B
[17] = molecular target: Epidermal growth factor receptor (Homo sapiens) (UniProt P00533); assay: EGFR binders on small-molecule microarrays, primary screen, biochemical, small-molecule microarray, 635 nm fluorescence (AID 1104); details: EGFR binding, higher = more signal;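 note: score merges 667 nm emission intensity with spot signal to noise over triplicate slides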
[18] = molecular target: Follistatin-related protein 3 (Homo sapiens) (UniProt O95633); assay: FSTL3 binders on small-molecule microarrays, primary screen, biochemical, small-molecule microarray, 635 nm fluorescence (AID 1105); details: FSTL3 binding, higher = more signal;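 note: score merges emission near 667 nm and signal to noise per printed spot across three slides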
[19] = molecular target: Dickkopf-related protein 1 (Homo sapiens) (UniProt O94907); assay: DKK1 binders on small-molecule microarrays, primary screen, biochemical, small-molecule microarray, 635 nm fluorescence scan (AID 1106); details: DKK1 binding, higher = more signal;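 note: score merges emission near 667 nm with signal to noise over three replicate slides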
[20] = test system: Inhibin beta A chain (activin A); assay: INHBA (activin A) binders on microarrays, primary screen, biochemical, small-molecule microarray, 635 nm fluorescence scan (AID 1107); details: small-molecule microarray binding, higher = more signal;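 note: mouse activin A protein probed at 4.33 µg/mL on printed slides; score merges bound-protein fluorescence near 667 nm with spot signal-to-noise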

Chain of Fibroblast growth factor 10 (Homo sapiens) (O15520 whole entry, looked up): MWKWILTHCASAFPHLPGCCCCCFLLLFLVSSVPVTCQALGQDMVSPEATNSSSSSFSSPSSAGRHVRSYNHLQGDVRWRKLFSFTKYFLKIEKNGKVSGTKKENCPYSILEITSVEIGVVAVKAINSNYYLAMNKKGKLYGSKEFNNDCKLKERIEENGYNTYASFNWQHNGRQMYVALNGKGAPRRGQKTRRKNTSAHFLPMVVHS
Chain of Neurogenic locus notch homolog protein 3 (Homo sapiens) (Q9UM47 whole entry, looked up): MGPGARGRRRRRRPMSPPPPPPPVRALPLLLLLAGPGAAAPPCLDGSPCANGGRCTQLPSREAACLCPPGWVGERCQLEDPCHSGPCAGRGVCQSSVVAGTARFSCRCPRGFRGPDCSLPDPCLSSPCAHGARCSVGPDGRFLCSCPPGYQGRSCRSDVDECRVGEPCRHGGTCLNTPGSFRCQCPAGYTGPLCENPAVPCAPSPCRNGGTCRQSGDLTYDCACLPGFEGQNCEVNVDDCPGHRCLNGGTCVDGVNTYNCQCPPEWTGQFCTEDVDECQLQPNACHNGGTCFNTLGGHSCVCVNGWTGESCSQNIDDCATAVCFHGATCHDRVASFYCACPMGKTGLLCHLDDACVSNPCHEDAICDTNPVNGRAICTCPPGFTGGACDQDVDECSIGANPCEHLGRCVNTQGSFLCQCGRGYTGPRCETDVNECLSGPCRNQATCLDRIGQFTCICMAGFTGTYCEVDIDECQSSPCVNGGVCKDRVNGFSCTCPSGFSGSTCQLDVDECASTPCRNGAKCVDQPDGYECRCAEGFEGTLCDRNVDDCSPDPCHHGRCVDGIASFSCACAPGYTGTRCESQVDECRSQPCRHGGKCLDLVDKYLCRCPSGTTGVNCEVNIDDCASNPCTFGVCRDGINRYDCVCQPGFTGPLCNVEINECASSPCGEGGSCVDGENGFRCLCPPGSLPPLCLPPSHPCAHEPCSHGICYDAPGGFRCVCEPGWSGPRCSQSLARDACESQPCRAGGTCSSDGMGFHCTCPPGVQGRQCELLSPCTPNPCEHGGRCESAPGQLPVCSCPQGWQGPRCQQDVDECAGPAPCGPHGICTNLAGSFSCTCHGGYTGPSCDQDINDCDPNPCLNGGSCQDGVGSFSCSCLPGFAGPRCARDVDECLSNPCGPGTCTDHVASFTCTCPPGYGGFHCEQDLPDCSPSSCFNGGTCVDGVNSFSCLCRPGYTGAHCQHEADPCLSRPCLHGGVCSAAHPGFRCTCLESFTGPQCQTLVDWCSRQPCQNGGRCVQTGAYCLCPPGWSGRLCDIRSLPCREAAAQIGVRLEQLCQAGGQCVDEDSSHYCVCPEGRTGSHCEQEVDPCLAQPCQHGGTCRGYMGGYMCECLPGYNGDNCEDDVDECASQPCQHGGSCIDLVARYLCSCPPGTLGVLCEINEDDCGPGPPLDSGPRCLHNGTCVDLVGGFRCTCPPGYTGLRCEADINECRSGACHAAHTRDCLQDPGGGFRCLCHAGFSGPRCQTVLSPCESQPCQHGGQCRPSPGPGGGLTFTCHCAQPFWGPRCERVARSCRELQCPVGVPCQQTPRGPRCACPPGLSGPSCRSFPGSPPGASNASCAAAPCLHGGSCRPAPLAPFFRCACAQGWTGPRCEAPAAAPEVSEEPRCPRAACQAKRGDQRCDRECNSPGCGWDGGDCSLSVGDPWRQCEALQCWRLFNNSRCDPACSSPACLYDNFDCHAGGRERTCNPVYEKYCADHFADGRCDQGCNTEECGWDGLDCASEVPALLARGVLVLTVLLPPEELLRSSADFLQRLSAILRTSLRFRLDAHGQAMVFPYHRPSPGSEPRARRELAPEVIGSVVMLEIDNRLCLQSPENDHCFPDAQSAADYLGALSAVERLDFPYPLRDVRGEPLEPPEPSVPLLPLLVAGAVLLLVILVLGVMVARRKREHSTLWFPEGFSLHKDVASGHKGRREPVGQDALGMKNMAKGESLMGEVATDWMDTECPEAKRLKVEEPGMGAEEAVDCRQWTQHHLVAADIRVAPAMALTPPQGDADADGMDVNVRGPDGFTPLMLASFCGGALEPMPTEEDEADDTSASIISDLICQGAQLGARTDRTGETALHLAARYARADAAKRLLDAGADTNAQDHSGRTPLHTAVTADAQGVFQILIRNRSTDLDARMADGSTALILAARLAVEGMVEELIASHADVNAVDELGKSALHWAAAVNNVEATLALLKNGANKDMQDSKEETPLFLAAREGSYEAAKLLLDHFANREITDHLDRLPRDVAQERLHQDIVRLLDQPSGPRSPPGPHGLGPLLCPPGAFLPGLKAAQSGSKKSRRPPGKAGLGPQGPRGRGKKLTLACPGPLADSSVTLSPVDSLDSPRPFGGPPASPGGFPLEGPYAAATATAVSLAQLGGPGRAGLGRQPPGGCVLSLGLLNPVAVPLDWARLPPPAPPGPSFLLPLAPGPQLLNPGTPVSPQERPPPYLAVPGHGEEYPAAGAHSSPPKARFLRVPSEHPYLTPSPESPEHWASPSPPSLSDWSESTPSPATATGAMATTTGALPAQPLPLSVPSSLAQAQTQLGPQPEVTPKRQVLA
Chain of Follistatin-related protein 3 (Homo sapiens) (O95633 whole entry, looked up): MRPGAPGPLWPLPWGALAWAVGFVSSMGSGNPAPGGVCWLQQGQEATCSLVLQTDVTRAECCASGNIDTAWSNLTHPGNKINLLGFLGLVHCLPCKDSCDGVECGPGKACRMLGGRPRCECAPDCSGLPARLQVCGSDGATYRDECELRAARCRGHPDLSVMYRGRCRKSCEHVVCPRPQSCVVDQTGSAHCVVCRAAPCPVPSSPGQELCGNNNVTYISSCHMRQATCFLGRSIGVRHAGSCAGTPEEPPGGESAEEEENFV
Chain of Dickkopf-related protein 1 (Homo sapiens) (O94907 whole entry, looked up): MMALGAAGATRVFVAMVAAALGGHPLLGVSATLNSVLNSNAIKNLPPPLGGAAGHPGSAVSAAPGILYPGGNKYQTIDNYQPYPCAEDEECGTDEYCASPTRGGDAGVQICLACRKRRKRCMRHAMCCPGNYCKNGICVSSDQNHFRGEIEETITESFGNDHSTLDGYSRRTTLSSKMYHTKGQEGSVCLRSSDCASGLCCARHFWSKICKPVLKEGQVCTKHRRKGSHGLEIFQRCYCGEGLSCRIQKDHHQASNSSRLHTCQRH
Chain of Torsin-1A-interacting protein 2 (Homo sapiens) (Q8NFQ8 whole entry, looked up): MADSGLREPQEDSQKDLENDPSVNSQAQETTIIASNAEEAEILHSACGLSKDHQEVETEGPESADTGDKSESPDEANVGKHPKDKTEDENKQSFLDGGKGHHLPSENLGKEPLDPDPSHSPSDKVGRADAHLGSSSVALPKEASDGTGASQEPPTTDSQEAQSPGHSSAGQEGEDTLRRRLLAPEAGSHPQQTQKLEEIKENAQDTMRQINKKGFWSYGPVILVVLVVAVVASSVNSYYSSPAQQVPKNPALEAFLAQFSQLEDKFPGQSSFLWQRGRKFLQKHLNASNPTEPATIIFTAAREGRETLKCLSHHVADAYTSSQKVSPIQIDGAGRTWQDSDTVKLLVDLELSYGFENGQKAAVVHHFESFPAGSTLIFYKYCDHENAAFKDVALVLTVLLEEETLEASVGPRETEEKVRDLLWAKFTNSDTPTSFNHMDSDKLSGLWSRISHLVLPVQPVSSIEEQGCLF
Chain of Epidermal growth factor receptor (Homo sapiens) (P00533 whole entry, looked up): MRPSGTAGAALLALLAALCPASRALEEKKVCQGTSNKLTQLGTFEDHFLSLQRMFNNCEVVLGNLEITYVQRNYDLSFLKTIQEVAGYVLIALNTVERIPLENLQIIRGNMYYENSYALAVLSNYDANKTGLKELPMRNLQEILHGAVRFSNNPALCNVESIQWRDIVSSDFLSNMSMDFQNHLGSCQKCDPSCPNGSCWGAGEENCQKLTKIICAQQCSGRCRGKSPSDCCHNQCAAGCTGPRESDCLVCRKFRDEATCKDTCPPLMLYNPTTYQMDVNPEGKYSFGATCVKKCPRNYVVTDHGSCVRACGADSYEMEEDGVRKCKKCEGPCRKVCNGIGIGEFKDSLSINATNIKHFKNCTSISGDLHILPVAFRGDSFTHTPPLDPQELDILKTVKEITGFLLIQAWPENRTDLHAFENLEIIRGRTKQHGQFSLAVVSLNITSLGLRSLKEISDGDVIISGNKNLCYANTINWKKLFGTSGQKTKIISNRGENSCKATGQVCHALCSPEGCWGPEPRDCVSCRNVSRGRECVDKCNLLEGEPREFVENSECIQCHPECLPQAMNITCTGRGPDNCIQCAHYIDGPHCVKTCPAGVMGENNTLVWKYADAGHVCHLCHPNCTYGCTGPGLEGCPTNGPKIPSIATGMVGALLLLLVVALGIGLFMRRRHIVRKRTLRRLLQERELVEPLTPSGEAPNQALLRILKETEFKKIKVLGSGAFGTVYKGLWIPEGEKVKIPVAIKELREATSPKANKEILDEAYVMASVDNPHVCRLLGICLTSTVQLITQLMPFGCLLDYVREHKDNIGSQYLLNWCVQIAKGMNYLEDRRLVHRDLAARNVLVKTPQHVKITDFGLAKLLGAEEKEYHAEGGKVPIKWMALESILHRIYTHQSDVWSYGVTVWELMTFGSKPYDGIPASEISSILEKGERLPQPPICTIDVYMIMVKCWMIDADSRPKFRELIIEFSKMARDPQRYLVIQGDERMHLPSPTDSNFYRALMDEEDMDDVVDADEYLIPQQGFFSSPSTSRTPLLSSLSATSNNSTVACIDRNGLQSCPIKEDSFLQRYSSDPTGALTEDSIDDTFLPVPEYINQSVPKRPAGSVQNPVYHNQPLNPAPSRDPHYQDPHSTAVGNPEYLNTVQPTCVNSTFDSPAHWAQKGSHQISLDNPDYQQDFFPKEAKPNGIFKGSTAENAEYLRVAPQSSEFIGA

| SMILES | composite z-score [1] | z-score [2] | z-score [3] | z-score [4] | composite z-score [5] | z-score [6] | composite z-score [7] | composite z-score [8] | composite z-score [9] | composite z-score [10] | composite z-score [11] | composite z-score [12] | composite z-score [13] | z-score [14] | composite z-score [15] | composite z-score [16] | composite z-score [17] | composite z-score [18] | composite z-score [19] | composite z-score [20] |
| --- | --- | --- | --- | --- | --- | --- | --- | --- | --- | --- | --- | --- | --- | --- | --- | --- | --- | --- | --- | --- |
| CN(C)c1ccc(C(O)C2C=CC3C(=O)NC(=O)C3N2Nc2ccc(Cl)cc2Cl)cc1 (stereo not given) | 0.546 | -0.298 (inactive) | -1.06 (inactive) | 0.789 (inactive) | 2.58 | -0.617 (inactive) | 0.31 | -0.163 | 0.809 | -0.125 | 0.189 | 0.88 | 1.09 | 0.701 (inactive) | 0.356 | 0.121 | -0.789 | 0.554 | -0.336 | 1.43 |
| COc1cc([C@@H]2N[C@H](C(=O)O)Cc3c2[nH]c2ccccc32)cc(OC)c1OC | -0.504 | -0.258 (inactive) | -0.581 (inactive) | -0.611 (inactive) | 0.235 | 0.233 (inactive) | -0.123 | 0.367 | 0.475 | -0.0069 | 0.175 | -0.0572 | -0.272 | -0.526 (inactive) | 0.644 | 0.167 | 0.3 | 0.508 | 0.977 | -1.7 |
| CCN1C(C)=C(C(=O)OC)[C@@H](c2ccccc2)N2C(=O)[C@@]3(C(=O)OC)O[C@@]12[C@@H]1C(=O)N(c2ccccc2)C(=O)[C@@H]13 | 1.22 | -0.806 (inactive) | -1.23 (inactive) | -0.325 (inactive) | 1.2 | -0.0256 (inactive) | -0.19 | 1.21 | 0.983 | -0.087 | 0.286 | 0.0355 | -0.253 | -1.66 (inactive) | 1 | 0.85 | 0.472 | 1.24 | 0.4 | -0.545 |
| O=C1c2ccccc2[C@](Cc2ccccc2I)(C(=O)O)[C@H](c2ccc(CO)cc2)N1C1CCCCC1 | 1.54 | -0.602 (inactive) | -2.37 (inactive) | -0.997 (inactive) | 2.56 | 2.51 (inactive) | 0.143 | 0.597 | 1.01 | 0.252 | 1.31 | 0.94 | 1.05 | -1.32 (inactive) | 1.28 | 1.28 | 0.947 | 1.06 | 0.16 | 0.198 |
| CC(=O)NCCCC[C@@H]1NC(=O)[C@@H]2C[C@H](C(=O)NCc3ccc(F)cc3)[C@H](c3cccc(OCCO)c3)N2C1=O | 0.631 | 0.592 (inactive) | 0.16 (inactive) | 0.205 (inactive) | 2.43 | 0.496 (inactive) | 0.207 | 0.584 | -0.515 | -0.0953 | 1.02 | 0.0839 | 0.0979 | 0.281 (inactive) | 0.0733 | -0.895 | -0.148 | -0.488 | -0.047 | 0.101 |
| O=C1C[C@@](C(=O)NC2CC2)(c2ccc([N+](=O)[O-])cc2)[C@@H](c2ccc(CO)cc2I)N1CC12CC3CC(CC(C3)C1)C2 | 1.48 | 1.82 (inactive) | 1.19 (inactive) | 5.3 (inactive) | 2.96 | -1.05 (inactive) | -0.145 | 1.32 | 1.07 | -0.198 | 0.841 | -0.0788 | -0.52 | -1.11 (inactive) | 1.23 | 0.968 | 0.282 | 0.991 | 0.266 | -0.22 |
| CO[C@H]1COC(=O)[C@@H](Cc2ccccc2)NC(=O)[C@@H](C)COC(=O)CC=C[C@@H]1C | 0.633 | -0.236 (inactive) | -0.669 (inactive) | -0.555 (inactive) | -1.09 | 0.395 (inactive) | -0.202 | 1.48 | 0.269 | -0.096 | 0.318 | -0.63 | -1.46 | 0.105 (inactive) | 0.42 | -0.0524 | 0.954 | 0.439 | 0.913 | 1.31 |
| COCCOC(=O)N1C(=O)[C@@]2(c3cc(C#CC4=CCCCC4)ccc31)[C@H](C(=O)NC[C@H](O)c1ccccc1)[C@H]1C(=O)O[C@H](c3ccccc3)[C@H](c3ccccc3)N1[C@@H]2c1ccccc1OCCO | 1.56 | 2.24 (inactive) | 1.79 (inactive) | 4.71 (inactive) | 1.91 | -0.0963 (inactive) | 0.306 | 1.13 | 1.07 | -0.0316 | 1.28 | 0.659 | 0.635 | -1.5 (inactive) | 0.533 | 1.05 | 0.366 | 1.08 | 0.599 | 1.13 |
| [N-]=[N+]=NCc1ccccc1C[C@@]1(C(=O)N2CCOCC2)N=C(c2ccc(OCCCO)cc2)O[C@@H]1c1ccccc1N=[N+]=[N-] | 1.56 | -0.788 (inactive) | -0.39 (inactive) | 6.02 (inactive) | 3.16 | 0.282 (inactive) | 0.557 | 0.41 | 1.08 | 0.318 | 1.45 | 1.41 | 1.31 | -0.531 (inactive) | 1.42 | 0.683 | -0.11 | 0.436 | -0.433 | 1.32 |
| CC(C)C[C@@H]1NC(=O)[C@H]2C[C@@H](C(=O)NCCCCCC[N+](C)(C)C)[C@@H](c3ccc(O)cc3)N2C1=O | 0.423 | 0.248 (inactive) | 0.0827 (inactive) | 0.109 (inactive) | 1.82 | 0.283 (inactive) | -0.134 | 1.12 | 0.275 | -0.149 | 1.46 | -0.196 | 0.0009 | -0.177 (inactive) | -0.563 | -0.595 | -0.403 | 1.28 | 0.505 | 0.446 |
